# In the library only some 1% were active in any assay of this set; here they are far more common.
# TNF death inh = inhibitors of TNF-alpha triggered necroptosis, primary screen, cell-based, Jurkat FADD-/-, single concentration | Jurkat FADD-/- TNF necroptosis rescue, ATP luminescence, 24 h; 0 = TNF only, 100 = no-TNF cells | activation (protection from cell death), % at 10 µM | actives 0.068% (n = 220,000) | AID 463075, 2010;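 active means activation, meaning protection from cell death, of at least 50% relative to plate controls; inactive means activation below 50%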;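 further: necroptosis triggered by 40 ng/mL TNF-alpha added together with compound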
# HSV replic up = enhancers of HSV replication in host cells, fold increase, host cell viability | HSV replication augmentation in cells | maximum fold increase | actives 0.005% (n = 220,000); in the data active means maximum fold increase above about 1.5; tested in PC3 cells
# S1P4 agonist = S1P4 receptor agonists, primary screen, cell-based | actives 0.35% (n = 220,000) | AID 1509, 2009 | activation, % at 4.98 µM | Sphingosine 1-phosphate receptor 4 (Homo sapiens), O95977 | S1P4-expressing cell line, agonist reporter assay; in the data active means activation above about 11%;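 further: 0% = DMSO vehicle and 100% = reference agonist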
# S1P4 antag = S1P4 receptor antagonists, primary screen, cell-based; inhibition, % at 4.98 µM; S1P4-expressing cells, antagonist mode, reporter read-out; AID 1510, 2009; actives 0.26% (n = 220,000); Sphingosine 1-phosphate receptor 4 (Homo sapiens), O95977; in the data active means inhibition above about 29%;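 further: 0% = wells stimulated with agonist and 100% = vehicle wells without agonist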
# Hsp70 activator = Hsp70 transcriptional activators, primary screen, cell-based, HeLa, Hsp70 promoter luciferase, luminescence, 10 µM | activation, % at 10 µM | HeLa Hsp70 promoter luciferase reporter; scaled: vehicle 0, proteasome-inhibitor control 100% | actives 0.04% (n = 200,000);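 active means activation above the mean across all tested compounds plus 3 SD, cutoff set per campaign, cut at about 5.5% in these data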;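 further: 100% = MG132 at 30 µM as the positive control and 0% = DMSO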
# zVAD death inh = inhibitors of zVAD-triggered necroptosis, primary screen, L929 cells; actives 0.38% (n = 220,000); viability rescue, % at 10 µM; AID 1377, 2008; L929 zVAD necroptosis rescue, ATP luminescence, 24 h; with zVAD 60 µM;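 active means activation, scaled between plate controls, above about 75%, limit read from the data; inactive means activation under that limit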;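 further: 0% = zVAD with DMSO and 100% = DMSO alone without zVAD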
# S1P4 ag conf = S1P4 receptor agonists, retest, confirmation, cell-based, high throughput | shares compounds with S1P4 agonist | S1P4 agonist cell-based reporter assay | activation, % at 4.98 µM | actives 7% (n = 740) | AID 1523, 2009; in the data active means activation above about 12%;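 further: 0% = vehicle and 100% = full reference agonist response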
# S1P1 ag = S1P1 receptor agonists, human, counter-screen for S1P4 agonist project, cell-based; actives 4% (n = 740); shares compounds with S1P4 agonist; S1P1 agonist cell-based assay, activation; activation, % at 4.98 µM; in the data active means activation above about 21%;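 further: 0% = vehicle wells and 100% = reference agonist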
# Target sequence (P21453 whole entry, looked up): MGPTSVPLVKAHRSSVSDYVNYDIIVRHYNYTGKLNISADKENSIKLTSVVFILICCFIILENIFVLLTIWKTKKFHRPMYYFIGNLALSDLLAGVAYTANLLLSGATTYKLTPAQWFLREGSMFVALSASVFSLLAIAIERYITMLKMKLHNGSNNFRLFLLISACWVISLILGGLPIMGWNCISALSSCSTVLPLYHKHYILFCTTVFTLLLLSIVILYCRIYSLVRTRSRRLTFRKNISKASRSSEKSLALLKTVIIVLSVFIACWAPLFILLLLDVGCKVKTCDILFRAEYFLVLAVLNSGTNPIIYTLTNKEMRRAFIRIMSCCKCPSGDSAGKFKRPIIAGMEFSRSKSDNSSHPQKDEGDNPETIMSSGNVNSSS
# The depositor's hits bear a star; i = inactive; nt = not tested or not shown.
SMILES,TNF death inh,HSV replic up,S1P4 agonist,S1P4 antag,Hsp70 activator,zVAD death inh,S1P4 ag conf,S1P1 ag
COc1ccc2nc(NC(=O)C3CCN(S(=O)(=O)c4cnc[nH]4)CC3)sc2c1,4.1,i,0.9,-6.6,0.0,72.5,nt,nt
Cc1cc(-c2n[nH]c(=S)n2/N=C/c2cccc(O)c2)n[nH]1,0.7,i,-1.2,-2.2,nt,0.8,nt,nt
Cc1cc(C(=O)CSc2nc3ccccc3c(=O)[nH]2)c(C)n1CC1CCCO1 (stereo not drawn),0.0,i,52.7*,-7.6,0.1,0.2,-0.1,7.6
Fc1ccc(C2=CSC3=NCCN23)cc1,-0.8,i,0.5,1.6,0.1,-0.6,nt,nt
CCOc1cc([N+](=O)[O-])c2nc(N)sc2c1,-5.7,i,0.4,-11.8,nt,-0.8,nt,nt
CO/N=C(\C(=O)O)c1csc(NN=C(C)C)n1,-1.0,i,-0.7,5.7,0.1,-0.3,nt,nt
O=C(Cc1ccccc1[N+](=O)[O-])N1CCN(c2ccc(F)cc2)CC1,0.7,i,74.5*,-7.0,-0.1,0.0,-2.4,-8.2
Cc1ccc(N=Cc2nc(-c3ccc(C)cc3)oc2O)cc1,-0.4,i,15.0*,-0.4,-0.2,-0.8,-1.4,-3.7
Cc1ccc(Cl)cc1NC(C#N)c1ccccc1 (stereo not drawn),-3.5,i,0.8,8.4,nt,-0.6,nt,nt
COc1ccc(O)c(/C=N/Nc2nc3ccccc3[nH]2)c1,20.3,i,0.6,-9.4,0.0,21.8,nt,nt
O=C(CN1C(=O)CSc2ccc(S(=O)(=O)N3CCOCC3)cc21)NCCCN1CCOCC1,0.8,i,17.2*,-3.2,0.0,1.1,-2.0,-3.8
O=C(Nc1nccs1)c1ccc2nccnc2c1,3.9,i,-1.4,10.3,-0.1,34.1,nt,nt
COc1ccc(C(=O)NCC(=O)OCC(=O)Nc2c(C)n(C)n(-c3ccccc3)c2=O)cc1,1.2,i,103.9*,-7.0,0.6,-0.1,-2.2,-6.9
CCC(=O)Nc1ccc(C(=O)CSc2nc3ccccc3[nH]2)cc1,1.1,i,0.9,-11.2,0.2,nt,nt,nt
C/C(=C\c1ccccc1)C(=O)Nc1nc2ccc([N+](=O)[O-])cc2s1,2.2,i,0.5,-7.4,-0.5,1.1,nt,nt
CCCCC(=O)NC(Nc1ccc(C)cn1)(C(=O)OCC)C(F)(F)F (stereo not drawn),-0.5,i,17.7*,-5.7,-0.1,0.0,-1.4,-3.8
CC(=O)Nc1ccccc1C(=O)C(=O)O,-3.3,i,13.4*,-0.2,-0.3,-0.3,-2.5,0.1
Cc1ccc(/C=C2\SC(=S)N(CC(=O)Nc3ncc(Cc4ccccc4Cl)s3)C2=O)cc1,-3.0,nt,0.2,-4.5,-0.1,0.1,nt,nt
Cc1cccn2cc(-c3ccc(S(=O)(=O)N4CCOCC4)cc3)nc12,-0.2,i,-1.0,1.0,-0.2,-0.8,nt,nt
CN(C)c1ccc(C2CC(=O)C=C(Nc3ccccc3N)C2)cc1 (stereo not drawn),5.1,i,1.2,-12.9,nt,0.7,nt,nt
Cc1nc2ccccn2c1C(=O)OCC#N,0.1,i,-0.2,-4.6,0.0,2.0,nt,nt
CC(=O)Nc1ccc(C(=O)N/N=C/c2ccccc2OCc2ccccc2)cc1,-5.4,i,18.6*,3.5,-0.4,1.4,-1.5,-4.2
O=C(CSc1nnc(CNC(=O)c2cccs2)o1)Nc1ccccc1,0.3,nt,12.2*,-5.9,-0.3,0.4,0.1,-5.5
COCCNC(=O)c1ccc2c(=O)n(Cc3ccco3)c(SCC(=O)NC3CCCC3)nc2c1,1.7,i,12.4*,2.0,0.0,0.2,-2.1,-8.9
COc1cc(C(=O)NCc2nnc(SCC(=O)Nc3nccs3)o2)cc(OC)c1OC,0.6,i,12.6*,-19.6,-0.2,1.4,-2.5,-0.6
SMILES,TNF death inh,HSV replic up,S1P4 agonist,S1P4 antag,Hsp70 activator,zVAD death inh,S1P4 ag conf,S1P1 ag
COC(=O)c1cccc(Nc2ccc([N+](=O)[O-])cn2)c1,3.3,i,0.5,-11.3,0.3,44.7,nt,nt
Cc1cc(C)nc(NC(=O)Cc2ccc([N+](=O)[O-])cc2)c1,0.4,i,29.7*,-27.6,-0.3,1.3,-2.6,-1.2
Nc1nnc(SCC(=O)OCC(=O)Nc2ccc(Br)cc2)s1,1.4,i,61.7*,-10.7,-0.1,1.1,-2.0,-5.0
COc1ccc([N+](=O)[O-])cc1NC(=O)Cc1ccc(C)cc1,1.1,i,-1.7,-1.0,-0.3,-0.2,nt,nt
CCOc1ccc(C(=O)NCC(c2cccs2)N(C)C)cc1 (stereo not drawn),2.3,i,14.7*,8.9,0.1,nt,-2.7,0.4
CC1CC(NC(=O)CCn2c(=O)oc3ccccc32)CC(C)(C)C1 (stereo not drawn),1.0,i,12.1*,0.7,-0.4,0.7,-1.2,-1.9
O=C(O)Cn1c(SCCOc2ccccc2)nc2ccccc21,0.8,i,59.4*,-8.0,-0.1,0.3,-0.6,-0.6
CSC(=NC#N)N1CCN(c2ccc([N+](=O)[O-])cc2)CC1,1.7,i,-0.9,0.8,-0.1,0.6,nt,nt
CCCn1c(SCC(=O)NCC2CCCO2)nc2c1c(=O)n(C)c(=O)n2C (stereo not drawn),-2.7,i,34.1*,0.0,-0.3,-0.1,-1.6,-1.7
COCCNC(=O)/C(C#N)=c1\s/c(=C\c2ccccc2OC(F)F)c(=O)n1Cc1ccccc1,0.2,i,12.4*,-9.5,0.0,0.3,-2.4,3.2
COc1cccc(/C=N/Nc2nc3ccccc3[nH]2)c1OC,11.9,i,-0.4,11.4,nt,7.2,nt,nt
O=C(Cn1cnc([N+](=O)[O-])n1)NCc1ccccc1,4.4,nt,1.1,-10.8,0.4,0.0,nt,nt
CC1CCCCN1C(=O)COc1ccccc1F (stereo not drawn),2.4,i,12.7*,-31.1,0.2,-0.4,-0.4,-0.4
COc1ccc(S(=O)(=O)Nc2cccc(N(C)S(C)(=O)=O)c2)cc1Br,-0.8,i,11.4*,-7.9,-0.5,0.5,-1.2,9.4
CCOC(=O)c1ccc(N=c2sc(C(=O)OC)cc(=O)n2Cc2ccco2)cc1,-13.8,i,-0.7,13.6,1.0,-0.7,nt,nt
CN(C)c1ccc(S(=O)(=O)NCC(=O)OCC(=O)Nc2cc(Cl)cc(Cl)c2)cc1[N+](=O)[O-],1.4,i,1.2,-15.8,0.0,0.4,nt,nt
COc1ccc(C2CC(c3ccc(Br)cc3)=NN2C(=O)c2cccnc2)cc1 (stereo not drawn),2.5,i,12.2*,-16.8,-0.4,-0.3,-0.5,2.4
